This is an account of results in PubChem BioAssay AID1259341 (Broad Institute, 2017).

SMILES strings stand for the structures. The source made the active and inactive calls.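 The calls were made as follows: active = activity change under -35% in any replicate well, with more than 20 beads read in that well; inactive = the rest.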

The assay deals with Caspase recruitment domain-containing protein 9 (Homo sapiens) + E3 ubiquitin-protein ligase TRIM62 (Homo sapiens) (UniProt Q9H257+Q9BVG3). The assay is described as follows: CARD9/TRIM62 protein interaction inhibitors – cell lysate, HEK293FT lysates, Luminex bead ELISA, primary screen (AID 1259341).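 Also: PE anti-Flag signal of Flag-CARD9 captured by myc-TRIM62 beads.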 To be noted: PE fluorescence, active compounds read low, concentration not given here.
Sequence of Caspase recruitment domain-containing protein 9 (Homo sapiens) + E3 ubiquitin-protein ligase TRIM62 (Homo sapiens) (Q9BVG3 whole entry, looked up, the tested form may be a part): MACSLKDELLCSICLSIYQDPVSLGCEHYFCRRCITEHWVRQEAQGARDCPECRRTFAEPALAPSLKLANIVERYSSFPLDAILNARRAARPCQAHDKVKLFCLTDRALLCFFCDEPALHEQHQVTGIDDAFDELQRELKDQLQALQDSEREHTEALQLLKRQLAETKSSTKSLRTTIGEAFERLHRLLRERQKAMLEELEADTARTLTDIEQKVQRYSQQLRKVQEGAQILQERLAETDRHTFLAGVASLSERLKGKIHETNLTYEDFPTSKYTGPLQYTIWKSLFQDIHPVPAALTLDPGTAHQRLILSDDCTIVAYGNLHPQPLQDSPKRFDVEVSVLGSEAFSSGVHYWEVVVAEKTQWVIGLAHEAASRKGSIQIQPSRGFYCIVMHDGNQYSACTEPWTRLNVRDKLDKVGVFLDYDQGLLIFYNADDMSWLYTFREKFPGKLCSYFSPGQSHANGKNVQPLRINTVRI
Sequence of Caspase recruitment domain-containing protein 9 (Homo sapiens) + E3 ubiquitin-protein ligase TRIM62 (Homo sapiens) (Q9H257 whole entry, looked up, the tested form may be a part): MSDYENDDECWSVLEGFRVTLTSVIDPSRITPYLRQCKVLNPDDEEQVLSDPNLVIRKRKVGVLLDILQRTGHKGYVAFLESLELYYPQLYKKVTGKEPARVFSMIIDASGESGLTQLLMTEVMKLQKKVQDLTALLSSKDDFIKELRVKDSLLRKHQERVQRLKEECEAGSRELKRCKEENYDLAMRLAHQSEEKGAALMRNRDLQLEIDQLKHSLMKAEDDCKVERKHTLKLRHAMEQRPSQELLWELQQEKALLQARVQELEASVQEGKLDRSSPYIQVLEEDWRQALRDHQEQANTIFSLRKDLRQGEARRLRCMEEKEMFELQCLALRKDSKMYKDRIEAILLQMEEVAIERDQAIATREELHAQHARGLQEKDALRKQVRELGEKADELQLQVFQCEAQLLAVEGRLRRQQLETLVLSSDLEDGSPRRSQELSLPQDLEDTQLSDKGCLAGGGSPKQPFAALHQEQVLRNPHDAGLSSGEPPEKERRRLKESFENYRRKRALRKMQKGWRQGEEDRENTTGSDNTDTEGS
For `Cc1ccc(S(=O)(=O)Cc2ccc(C(=O)N3CCC4(CC3)OCCO4)o2)cc1`, the activity change, negative = inhibition was 1.47% (inactive).
Regarding `Nc1c(C(=O)NCc2ccco2)c2nc3ccccc3nc2n1CCN1CCOCC1`, the activity change, negative = inhibition was -14.4% (inactive).
In the case of `O=C(Nc1ccon1)c1cc2cccnc2n(Cc2ccccc2)c1=O`, the activity change, negative = inhibition was 4.61% (inactive).
Consider `O=C(NCCc1ccccc1)c1cc2cccnc2n(Cc2ccccc2)c1=O`, for which the activity change, negative = inhibition was -0.118% (inactive).
Take `O=C(NC1(C(F)(F)F)Oc2ccc(Cl)cc2O1)N1CCC2(CC1)OCCO2` (configuration not stated): the activity change, negative = inhibition is -0.512% (inactive).
Then `Nc1c2c(nc3ccccc13)CCN(Cc1ccccc1)C2`, with -1.61% (inactive).
Take `CCCCCn1c(NC(=O)c2ccco2)c(C(=O)OCC)c2nc3ccccc3nc21`: the activity change, negative = inhibition is -11.3% (inactive).
